Screening results deposited in PubChem BioAssay by National Center for Advancing Translational Sciences (NCATS).
Shown is part of a subset that was picked to be rich in hits.
Pf Dd2 inh: Plasmodium falciparum Dd2 growth inhibition. P. falciparum Dd2 growth, SYBR Green, 72 h. Potency, µM (titrated, usually from 28.9 µM), for the others: top-dose activity, negative = inhibition, actives largely listed as inhibitors. 120,000 tested, 4.3% active. AID 1347417; active means well fitted inhibition curve with a large enough effect;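 further: plate controls were DMSO vehicle for no effect and reference drug for full effect; nearly all actives have a fitted effect of over 65% in size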
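Infected erythrocytes (Dd2, 0.3% parasitemia, 2.5% hematocrit final) are added to compound in RPMI-1640/Albumax II medium, grown 72 h at 37C in low oxygen, then lysed with saponin/Triton-X containing SYBR Green and read by fluorescence.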
An asterisk follows results filed as active; [ ] = remark or other dose. Potency means the concentration at half of the fitted maximal effect.

Screening Cc1ccc(C(=O)N2C[C@@H](CO)[C@H](c3ccccn3)C2)c(C)c1 returned Pf Dd2 inh -2%.
Screening CN1CC(=O)N(c2ccccc2F)Cc2c(NCc3ccc4c(c3)OCO4)ncnc21 returned Pf Dd2 inh -2%.
`CCOc1ccc(NC(=O)c2cc(S(=O)(=O)N3CCOCC3)ccc2F)cc1` gave Pf Dd2 inh inactive.
For O=C(CCC1CCN(C(=O)c2ccccc2Cl)CC1)NC1CCS(=O)(=O)C1 (centres undefined) the results were Pf Dd2 inh -8%.
CC#CCn1cc2c3c(cccc31)[C@H](CC(C)C)N[C@H](C(=O)N1CCOCC1)C2 was read as Pf Dd2 inh inactive.
Screening OCC1(O)CCCN(Cc2cnc(NCc3ccccc3)nc2)C1 (centres undefined) returned Pf Dd2 inh -5%.
Screening CN1CCC(N2CCN(C(=O)CCc3ccnc(N4CCOCC4)c3)CC2)CC1 returned Pf Dd2 inh -2%.
Screening CCN1C(=O)CCC2(C(=O)NC(C)C)CCCC=C12 (centres undefined) returned Pf Dd2 inh 0%.
`Cc1cc(C)n(CCC(=O)N2CCc3c(c(C(=O)N4CCOCC4)nn3CCc3ccccc3)C2)n1` gave Pf Dd2 inh -20%.
Screening CC1CN(C(=O)N2CCC(C(=O)NCCC3=CCCCC3)CC2)c2ccccc2O1 (centres undefined) returned Pf Dd2 inh -11%.
Screening Cc1ccc(CNC(=O)Cn2c(=O)n(Cc3ccccc3)c(=O)c3sc4ccccc4c32)cc1 returned Pf Dd2 inh 42%.
For O=C(NCc1cccc(F)c1)N1CCCC(Cn2cnc3cccnc32)C1 (centres undefined) the results were Pf Dd2 inh -14%.
Screening CN(C)C(=O)c1cc(-c2cnccc2Cl)c2cccn2n1 returned Pf Dd2 inh 11%.
COc1ccc(CNC(=O)CSc2ncc3c(n2)-c2cc(Cl)ccc2N(Cc2ccccc2)S3(=O)=O)cc1 was read as Pf Dd2 inh -29%.
Screening O=C(Nc1cccc(-c2ccc(N3CCOCC3)nn2)c1)Nc1ccccc1C(F)(F)F returned Pf Dd2 inh -22%.
For COCCN1C(=O)[C@@H]2C[C@@H](CN2Cc2ccc(C#N)cc2)Oc2ccccc21 the results were Pf Dd2 inh -11%[44.1 µM].
For CN1CC2(CCN(C(=O)NCc3ccc(F)cc3)CC2)CC1C(=O)N1CCOCC1 (centres undefined) the results were Pf Dd2 inh 10%.
O=C(NC(C(=O)N1CCCCC1)C1CCN(C(=O)c2ccccc2)CC1)c1ccccc1Cl (centres undefined) was read as Pf Dd2 inh inactive.
`CC1(c2ccccc2)N(Cc2ccccc2C#N)C(=O)OC12CCN(C(=O)Cc1ccc(O)cc1)CC2` (centres undefined) gave Pf Dd2 inh inactive.
`CCc1ccc(S(=O)(=O)c2cn(C)c3cc(N4CCCC4)c(F)cc3c2=O)cc1` gave Pf Dd2 inh -10%.
Screening CCc1ccc2oc(C(=O)Nc3nc(-c4ccccc4)ns3)c(C)c2c1 returned Pf Dd2 inh 31%.
`CCn1ncc(N2CCCC(CC(=O)NC3CCCCC3)C2)cc1=O` (centres undefined) gave Pf Dd2 inh 30%.
`O=C(NCc1ccccc1)N1CCC(N2CC(OCC3CC3)C23CCOCC3)CC1` (centres undefined) gave Pf Dd2 inh -8%.
For Cc1ccc(C)c(S(=O)(=O)N2CCCC(Cn3c(C4CC4)nc4cccnc43)C2)c1 (centres undefined) the results were Pf Dd2 inh -9%.
For O=C(NCc1ccco1)c1ccc2c(c1)N(Cc1ccc(Cl)cc1)C(=O)c1ccccc1S2(=O)=O the results were Pf Dd2 inh inactive.
CCc1ccc(-n2c(=O)c3c4c(sc3n(CC(=O)c3ccc(Cl)cc3)c2=O)CCC4)cc1 was read as Pf Dd2 inh -19%.
Screening O=C(N[C@H]1CCN2C(=O)c3ccc(Cl)cc3NC(=O)[C@H]12)c1cccs1 returned Pf Dd2 inh -18%[44.1 µM].
For CCOC(=O)c1ccc(NC(=O)C2CCCN(c3ccc(Sc4ccc(C)cc4)nn3)C2)cc1 (centres undefined) the results were Pf Dd2 inh 5.6µM*.
For CCOC(=O)c1cnc2c(C)cc(C)cc2c1Nc1ccccc1OCC the results were Pf Dd2 inh 0%.
Screening CCc1ccc2oc(C(=O)NCC(c3ccc(OC)cc3)N3CCCCC3)c(C)c2c1 (centres undefined) returned Pf Dd2 inh 10µM*.
`COc1ccc2cc(C(=O)N3CCC4(CC3)CC(c3nc(C)no3)N(C)C4)[nH]c2c1` (centres undefined) gave Pf Dd2 inh inactive.
`COc1ccc(CC(=O)N2CCc3nc(C4CC4)nc(-c4ccc(Cl)cc4)c3C2)cc1` gave Pf Dd2 inh inactive.
For CCC(NC(=O)c1ccc2nc(-c3ccc(F)cc3)cn2c1)c1ncc(C)[nH]1 (centres undefined) the results were Pf Dd2 inh 7.9µM*.
Screening COc1ccc(O[C@H]2COCCN(C(=O)c3cc(C)oc3C(F)(F)F)C2)cc1 returned Pf Dd2 inh -21%[44.1 µM].
For CCOC(=O)C1CCN(C(=O)c2cc3ccc4cccnc4c3[nH]2)CC1 the results were Pf Dd2 inh 16%.
COc1ccc2nc(C[C@@H]3C[C@@H](C(C)C)[C@H](CNCc4ccccc4OC)C=C3C)[nH]c2c1 was read as Pf Dd2 inh 1.3µM*.
Screening CCc1cccc2c(C(CC(=O)NCc3ccc4c(c3)OCO4)c3ccc(OC)c(OC)c3)c[nH]c12 (centres undefined) returned Pf Dd2 inh 4µM*.
`COC(=O)C1=C(C)N=C2SC=C(CC(=O)Nc3cc(C)cc(C)c3)N2C1c1ccccc1OC` (centres undefined) gave Pf Dd2 inh 7.1µM*.
`Cc1nc(C)c(C(=O)N2CCCC(Cc3noc(-c4cnccn4)n3)C2)s1` (centres undefined) gave Pf Dd2 inh -10%.
`O=C(C[C@@H]1C[C@H]2O[C@H](CNC3CCOCC3)[C@@H](O)[C@H]2O1)N1CCOCC1` gave Pf Dd2 inh 13%[44.1 µM].
Screening Cc1ccnc(NC(=O)C2c3ccccc3C(=O)N(CC(C)C)C23CCCC3)c1 (centres undefined) returned Pf Dd2 inh 5µM*.
CCc1nc(-c2c3n(c(=O)n(CC(=O)Nc4ccccc4CC)c2=O)CCCCC3)no1 was read as Pf Dd2 inh inactive.
`COc1ccc(OC)c(Nc2sc(C(=O)c3ccccc3)c(N)c2S(=O)(=O)c2ccccc2)c1` gave Pf Dd2 inh 8.9µM*.
For COc1ccc(-c2nc3ccc(C)cn3c2Nc2ccc3c(c2)OCO3)cc1 the results were Pf Dd2 inh 17%.
For Cc1ccc(-c2cc(C(=O)O)n(C)c2)cc1 the results were Pf Dd2 inh 32%.
For COc1cc(Cl)cc(C(=O)N2CCC3(CCCNC3)C2)c1 (centres undefined) the results were Pf Dd2 inh -16%.
CC(C)(Oc1nn(CC2CCOCC2)c2ccccc12)C(=O)NCCc1ccccc1 was read as Pf Dd2 inh -9%[44.1 µM].
Screening CCOc1ccc(-c2c(C)nn3c(C)c(C(=O)Nc4cccc(Cl)c4C)cnc23)cc1OCC returned Pf Dd2 inh inactive.
`COc1ccccc1-c1nc(C(=O)N2CCCC2)n2ccncc12` gave Pf Dd2 inh 10µM*.
`O=C1NC2(CCN(C(=O)Cc3ccccc3)C2)Oc2ccccc21` (centres undefined) gave Pf Dd2 inh inactive.
For COc1ccccc1NC(=O)c1cc2ccc3cccnc3c2[nH]1 the results were Pf Dd2 inh inactive.
Screening O=CN1CCCC(n2cnc3cccnc32)C1 (centres undefined) returned Pf Dd2 inh 3%[44.1 µM].
For CCOc1ccc(-c2nnc(SCC(=O)c3ccccc3)n2-c2ccccc2)cc1 the results were Pf Dd2 inh 21%.
For Cc1ccc(C(=O)N2CC(C(=O)NC3CCCCC3)C3(CCOCC3)C2)cc1 (centres undefined) the results were Pf Dd2 inh -18%.
